Assay results published in PubChem BioAssay AID1159580 (chemical genetic matrix, 2015).
Out of some 5,500 compounds screened, about 2,000 (36%) were called active. Inconclusive results (about 18%) are left out. Cut-off read from the data, not from the text of the source: active = normalized growth mostly below about 0.91 (no sharp cut-off); inconclusive = no clear call, values can overlap the other calls; inactive = mostly above about 0.92. The list shows a part of the results.

Test: chemical genetic growth profiling, strain panel (AID 1159580);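 note: tested at 20 µM; growth read once vehicle control cultures reached saturation at 30 °C; 1 = growth at the plate median or of vehicle wells; lower values mean less growth of the strain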
Settings: growth OD

Measured: normalized growth

CC1C(=O)OC2C1CCC1(C)C=CC(=O)C3(C)OC213 (stereo unspecified)
inactive: S. cerevisiae deletion strains, locus YAL013W, strain DEP1, hits give low values 0.968 | S. cerevisiae deletion strains, locus YBR021W, strain FUR4, hits give low values 1.01 | S. cerevisiae deletion strains, locus YBR229C, strain ROT2, hits give low values 1.01 | S. cerevisiae deletion strains, locus YCL029C, strain bik1, hits give low values 1.01 | S. cerevisiae deletion strains, locus YDL035C, strain GPR1, hits give low values 1.02 | S. cerevisiae deletion strains, locus YDL074C, strain BRE1, hits give low values 0.974 | S. cerevisiae deletion strains, locus YDL101C, strain DUN1, hits give low values 1 | S. cerevisiae deletion strains, locus YDL134C, strain PPH21, hits give low values 0.999 | S. cerevisiae deletion strains, locus YDL185W, strain tfp1, hits give low values 1.01 | S. cerevisiae deletion strains, locus YDL192W, strain arf1, hits give low values 0.999 | S. cerevisiae deletion strains, locus YDR101C, strain arx1, hits give low values 0.989 | S. cerevisiae deletion strains, locus YDR150W, strain NUM1, hits give low values 1 | S. cerevisiae deletion strains, locus YDR162C, strain NBP2, hits give low values 0.985 | S. cerevisiae deletion strains, locus YDR318W, strain mcm21, hits give low values 1.01 | S. cerevisiae deletion strains, locus YDR388W, hits give low values 1 | S. cerevisiae deletion strains, locus YDR502C, strain sam2, hits give low values 0.985 | S. cerevisiae deletion strains, locus YEL061C, strain CIN8, hits give low values 1.02 | S. cerevisiae deletion strains, locus YER110C, hits give low values 1.01 | S. cerevisiae deletion strains, locus YER155C, strain BEM2, hits give low values 1 | S. cerevisiae deletion strains, locus YER167W, strain BCK2, hits give low values 1.02 | S. cerevisiae deletion strains, locus YGL078C, strain dbp3, hits give low values 1 | S. cerevisiae deletion strains, locus YGL086W, strain mad1, hits give low values 1.01 | S. cerevisiae deletion strains, locus YGL248W, strain PDE1, hits give low values 1.01 | S. cerevisiae deletion strains, locus YGR078C, strain PAC10, hits give low values 0.989 | S. cerevisiae deletion strains, locus YGR135W, strain pre9, hits give low values 0.976 | S. cerevisiae deletion strains, locus YGR229C, strain SMI1, hits give low values 0.999 | S. cerevisiae deletion strains, locus YGR252W, strain gcn5, hits give low values 1.01 | S. cerevisiae deletion strains, locus YHR030C, strain SLT2, hits give low values 1.01 | S. cerevisiae deletion strains, locus YHR079C, strain IRE1 (second series), hits give low values 1.02 | S. cerevisiae deletion strains, locus YHR094C, strain hxt1, hits give low values 0.999 | S. cerevisiae deletion strains, locus YHR129C, strain ARP1, hits give low values 1.02 | S. cerevisiae deletion strains, locus YHR200W, strain rpn10, hits give low values 1 | S. cerevisiae deletion strains, locus YIL066C, strain RNR3, hits give low values 0.999 | S. cerevisiae deletion strains, locus YIL073C, strain SPO22, hits give low values 1.09 | S. cerevisiae deletion strains, locus YIL125W, strain kgd1, hits give low values 1.01 | S. cerevisiae deletion strains, locus YIR030C, strain dcg1, hits give low values 1 | S. cerevisiae deletion strains, locus YJL095W, strain BCK1, hits give low values 0.988 | S. cerevisiae deletion strains, locus YJL134W, strain LCB3, hits give low values 1.01 | S. cerevisiae deletion strains, locus YJL168C, strain set2, hits give low values 1.01 | S. cerevisiae deletion strains, locus YJL187C, strain SWE1 (second series), hits give low values 1.01 | S. cerevisiae deletion strains, locus YJR043C, strain POL32, hits give low values 1.06 | S. cerevisiae deletion strains, locus YJR075W, strain HOC1, hits give low values 1 | S. cerevisiae deletion strains, locus YKL009W, strain mrt4, hits give low values 1.02 | S. cerevisiae deletion strains, locus YKL068W, hits give low values 1 | S. cerevisiae deletion strains, locus YKL085W, strain MDH1 (second series), hits give low values 1.04 | S. cerevisiae deletion strains, locus YKL085W, strain MDH1, hits give low values 1.04 | S. cerevisiae deletion strains, locus YKL190W, strain CNB1, hits give low values 1.01 | S. cerevisiae deletion strains, locus YKR001C, strain vps1, hits give low values 1 | S. cerevisiae deletion strains, locus YLR039C, strain RIC1, hits give low values 1.01 | S. cerevisiae deletion strains, locus YLR058C, strain SHM2, hits give low values 1.01 | S. cerevisiae deletion strains, locus YLR102C, strain apc9, hits give low values 1.01 | S. cerevisiae deletion strains, locus YLR262C, strain YPT6, hits give low values 0.996 | S. cerevisiae deletion strains, locus YLR268W, strain sec22, hits give low values 0.959 | S. cerevisiae deletion strains, locus YLR330W, strain CHS5, hits give low values 1.01 | S. cerevisiae deletion strains, locus YLR342W, strain FKS1 (second series), hits give low values 1.06 | S. cerevisiae deletion strains, locus YLR371W, strain rom2, hits give low values 1.01 | S. cerevisiae deletion strains, locus YLR418C, strain cdc73, hits give low values 0.963 | S. cerevisiae deletion strains, locus YML016C, strain PPZ1, hits give low values 1 | S. cerevisiae deletion strains, locus YML032C, strain rad52, hits give low values 1.01 | S. cerevisiae deletion strains, locus YML124C, strain tub3, hits give low values 1 | S. cerevisiae deletion strains, locus YMR078C, strain ctf18, hits give low values 1 | S. cerevisiae deletion strains, locus YMR223W, strain ubp8, hits give low values 1.01 | S. cerevisiae deletion strains, locus YMR263W, strain SAP30, hits give low values 0.982 | S. cerevisiae deletion strains, locus YMR307W, strain GAS1, hits give low values 1.02 | S. cerevisiae deletion strains, locus YNL067W, strain RPL9B, hits give low values 0.97 | S. cerevisiae deletion strains, locus YNL128W, strain TEP1, hits give low values 1 | S. cerevisiae deletion strains, locus YNL153C, strain GIM3, hits give low values 0.989 | S. cerevisiae deletion strains, locus YNL233W, strain BNI4, hits give low values 1.01 | S. cerevisiae deletion strains, locus YNL250W, strain rad50, hits give low values 0.999 | S. cerevisiae deletion strains, locus YNL271C, strain bni1, hits give low values 1.01 | S. cerevisiae deletion strains, locus YNL298W, strain CLA4, hits give low values 0.99 | S. cerevisiae deletion strains, locus YNL307C, strain MCK1, hits give low values 1.02 | S. cerevisiae deletion strains, locus YNL322C, strain KRE1, hits give low values 1 | S. cerevisiae deletion strains, locus YNR052C, strain pop2, hits give low values 1.02 | S. cerevisiae deletion strains, locus YOL006C, strain TOP1, hits give low values 0.926 | S. cerevisiae deletion strains, locus YOL012C, strain htz1 1.83 | S. cerevisiae deletion strains, locus YOL147C, strain pex11, hits give low values 1.01 | S. cerevisiae deletion strains, locus YOR061W, strain CKA2, hits give low values 1.01 | S. cerevisiae deletion strains, locus YOR069W, strain VPS5, hits give low values 1.01 | S. cerevisiae deletion strains, locus YOR136W, strain idh2, hits give low values 1.01 | S. cerevisiae deletion strains, locus YOR144C, strain elg1, hits give low values 0.997 | S. cerevisiae deletion strains, locus YOR184W, strain ser1, hits give low values 1.01 | S. cerevisiae deletion strains, locus YOR316C, strain cot1, hits give low values 1.01 | S. cerevisiae deletion strains, locus YPL055C, strain LGE1, hits give low values 0.974 | S. cerevisiae deletion strains, locus YPL241C, strain CIN2, hits give low values 1.01 | S. cerevisiae deletion strains, locus YPR119W, strain clb2, hits give low values 0.996 | S. cerevisiae deletion strains, locus YPR141C, strain kar3, hits give low values 0.998 | S. cerevisiae deletion strains, locus YPR163C, strain tif3, hits give low values 1.01 | S. cerevisiae deletion strains, locus YPR167C, strain met16, hits give low values 1 | S. cerevisiae deletion strains, strain wtn01, hits give low values 0.996 | S. cerevisiae strains, strain wild type, hits give low values 1.01
